In PMC5540273 (PLoS ONE, 2017):

What was measured:
Settings in all cases: concentration: 1 μM, replicates: in singlicate; n = 1
[1] = test system: FLT3-autoinhibited
[2] = test system: FLT3
[3] = test system: FLT4
[4] = test system: FRK
[5] = test system: FYN
[6] = test system: GAK
[7] = test system: T1, GCN2(Kin.Dom.2,S808G)
T1 construct: gene EIF2AK4

[8] = test system: GRK1
[9] = test system: T2, GRK2
T2 construct: gene ADRBK1

[10] = test system: T3, GRK3
T3 construct: gene ADRBK2
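Also: KINOMEscan kinase panel screen.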

Compound | %Inh [1] | %Inh [2] | %Inh [3] | %Inh [4] | %Inh [5] | %Inh [6] | %Inh [7] | %Inh [8] | %Inh [9] | %Inh [10]
Cc1cccc(-c2nc(-c3ccc(S(C)(=O)=O)cc3)sc2-c2ccncc2)c1 | 2% | 14% | 8% | 0% | 0% | 5% | 0% | 0% | 0% | 3%
CSc1ccc(-c2cc3ncnc(SCC(=O)O)c3s2)cc1 | 0% | 0% | 0% | 16% | 4% | 0% | 0% | 0% | 0% | 13%
CCc1ccnc(/C=C/c2n[nH]c3cc(Sc4ccccc4C(=O)NC)ccc23)c1 | 7% | 19% | 99.9% | 17% | 0% | 0% | 18% | 2% | 18% | 7%
COc1ccc(Nc2ncc(C#N)c(Nc3ccccc3C(N)=O)n2)cc1N1CCN(C)CC1.Cl [GSK1558669] | 99.9% | 99.8% | 100% | 83% | 96.8% | 98.1% | 100% | 55% | 35% | 0%
Cc1c(Cn2c(C)nn3c(=O)cc(N4CCOC(C)C4)nc23)cccc1C(F)(F)F (centres unmarked) [GSK2344444] | 3% | 0% | 11% | 0% | 2% | 0% | 0% | 1% | 0% | 0%
